Composite z-score data for 35 compounds are collected here from PubChem BioAssay.

Molecules are shown by their SMILES.

The nature of the experiment: probe aNOTCH2 binding on compound microarray – biochemical, small-molecule microarray, 635/667 nm fluorescence, primary screen (AID 1121).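 Further: score merges feature fluorescence read at 667 nm with its signal to noise.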 As to conditions: higher = more signal.
Regarding `C[C@@H]1ON(c2ccccc2)[C@H](c2ccccc2)[C@H]1C(=O)O`, the composite z-score was -0.0846.
For the compound `C[C@]1(C(=O)O)c2ccccc2C(=O)N(Cc2cc(F)cc(C(F)(F)F)c2)[C@H]1c1ccc(CO)cc1`, the composite z-score is -0.182.
The value for `COCCOC(=O)N1C(=O)[C@@]2(c3cc(C#CCCO)ccc31)[C@H](c1ccccc1OCCO)N1[C@H](c3ccccc3)[C@H](c3ccccc3)OC(=O)[C@H]1[C@@H]2C(N)=O` was -0.118.
The figure for `O=C1[C@H]2C=C(I)[C@H](C[C@@H]2OCCCCCCO)[C@@]12CO2` is -0.112.
The figure for `C=CCOC(=O)[C@@H]1[C@H]2C(=O)O[C@H](c3ccccc3)[C@H](c3ccccc3)N2[C@H](c2ccc(OCCOC(=O)[C@H]3C[C@H]4C(=O)N[C@@H](CCCCN(C)C)C(=O)N4[C@H]3c3ccc(O)cc3)cc2)[C@@]12C(=O)Nc1ccc(I)cc12` is -0.0698.
For `O=C(NCc1ccccc1)[C@@H]1c2ccccc2C(=O)N(Cc2cc(C(F)(F)F)cc(C(F)(F)F)c2)[C@H]1c1ccc(CO)cc1`, the composite z-score is -0.008.
In turn, `CCCC[C@H]1C[C@@H]1[C@@H]1N(C(C)=O)[C@H](c2cccc(OC)c2)CC12CC2` yielded a composite z-score of 0.0112.
In the case of `CCOC(=O)C1=CCC(c2cc3ccccc3[nH]2)N(CCN2CC(C(=O)OCC)=CCC2c2cc3ccccc3[nH]2)C1` (stereo not given), the composite z-score was -0.108.
Take `C=C(CCCC)/C(=C/C[C@H](OC(C)=O)c1cccc(OCCO)c1)c1cnc2ccccc2c1`: the composite z-score was -0.149.
The value for `CCCN1C(=O)[C@@]2(c3ccc([N+](=O)[O-])cc3)CC(=O)N(CC34CC5CC(CC(C5)C3)C4)[C@@H]2c2ccc(CO)cc21` was -0.199.
The compound `COc1ccc(C(O)C2C=CC3C(=O)N(c4ccccc4)C(=O)C3N2Nc2ccc(C#N)cc2)cc1OCc1ccccc1` (stereo not given) returned a composite z-score of 0.131.
As to `CC(C)NC(=O)[C@@]1(c2ccc([N+](=O)[O-])cc2)CC(=O)N(CC23CC4CC(CC(C4)C2)C3)[C@@H]1c1ccc(CO)cc1`, the composite z-score was determined as 0.427.
The value for `CC1=C([C@H](O)CCc2ccccc2)[C@H](CO)n2c(=O)n(-c3ccccc3)c(=O)n2C1` was -0.199.
In turn, `O=C(NC1CC1)[C@@H]1c2ccccc2C(=O)N(Cc2cc(C(F)(F)F)cc(C(F)(F)F)c2)[C@H]1c1ccc(CO)cc1` showed a composite z-score of -0.102.
Regarding `COC(=O)[C@@]1(Cc2ccccc2)N=C(c2ccc(OCCCO)cc2)O[C@H]1c1ccccc1CN=[N+]=[N-]`, the composite z-score is -0.12.
The value for `O=C1c2ccccc2[C@@]2(Cc3ccccc3N(Cc3ccccc3)C2=O)[C@H](c2ccc(CO)cc2)N1Cc1ccccc1Cl` was -0.171; that for `CC(C)C[C@H]1NC(=O)C([C@@H](C)OCc2ccccc2)NC(=O)[C@@]23C(=O)N[C@@H](Cc4ccccc4)C2[C@H](C)[C@@]2(C)O[C@H]2C3/C=C/C/C=C\CNC1=O` (stereo not given in full) was -0.0148.
Turning to `CC(C)=CCCC(C)=CC(O)C1C=CC2C(=O)NC(=O)C2N1Nc1ccc(Cl)cc1Cl` (stereo not given), the composite z-score was -0.0464.
Compound `CCCCC(=C=CC[C@H](O)c1ccc(CO)o1)CCO` showed a composite z-score of -0.0404.
Turning to `CCOC(=O)C1=CC[C@@H](c2ccccc2)N(S(=O)(=O)c2ccc(C)cc2)[C@H]1c1ccccc1I`, the composite z-score is -0.0226.
`[N-]=[N+]=Nc1ccccc1[C@@H]1OC(c2ccc(OCCCO)cc2)=N[C@]1(CCS(=O)(=O)c1ccccc1)C(=O)NCC(O)CO` (stereo not given in full) showed a composite z-score of 0.014.
The value for `N#Cc1ccc(NN2C(C(O)C3CC=CCC3)C=CC3C(=O)N(c4ccccc4)C(=O)C32)cc1` (stereo not given) was -0.0037; that for `CC(C)C[C@@H]1NC(=O)[C@@]23C(=O)N[C@@H](Cc4ccccc4)C2[C@H](C)[C@@]2(C)O[C@H]2C3/C=C/C/C=C\CNC(=O)CNC1=O` (stereo not given in full) was -0.14.
As to `COc1ccc([Si](C)(C)[C@H]2[C@H](CC(=O)N3CCC[C@H]3CO)O[C@@]3(C(=O)N(Cc4ccc(N5CCCCC5=O)cc4)c4ccccc43)[C@@H]2C)cc1`, the composite z-score is -0.108.
`C=CCC(OC(C)=O)[C@@H]1[C@@H](N(Cc2cccc3ccccc23)C(=O)Cc2ccc(OC)cc2)c2cc(OCCCO)ccc2N1C(=O)c1ccc2ccccc2c1` (stereo not given in full) came in with a composite z-score of -0.143.
Compound `NC(=O)NCC#Cc1ccc2c(c1)[C@]1(C(=O)N2)[C@H](c2ccc(OCCO)cc2)N2[C@H](c3ccccc3)[C@H](c3ccccc3)OC(=O)[C@H]2[C@@H]1C(=O)O` came in with a composite z-score of -0.132.
`O=C1O[C@H](c2ccccc2)[C@H](c2ccccc2)N2[C@H]1[C@@H](C(=O)N1CCN(c3ncccn3)CC1)[C@]1(C(=O)Nc3ccc(C#CCCO)cc31)[C@H]2c1ccc(O)cc1`: the composite z-score was -0.11.
In turn, `C=C(CCCC)/C(=C/C[C@H](OC(=O)c1ccncc1)c1cccc(OCCO)c1)c1cnc2ccccc2c1` displayed a composite z-score of -0.0649.
`O=C(N1CCOCC1)[C@@]1(Cc2ccccc2)COC(c2ccc(OCCCO)cc2)=N1` came in with a composite z-score of 0.245.
The figure for `C=CCC(OC(C)=O)[C@@H]1[C@@H](N(Cc2ccc(-c3cccc(C(F)(F)F)c3)o2)C(=O)c2ccc(-c3ccccc3)cc2)c2cc(OCCCO)ccc2N1C(=O)c1ccc2ccccc2c1` (stereo not given in full) is -0.0707; for `[N-]=[N+]=NCc1ccccc1[C@@H]1OC(c2ccc(OCCCO)cc2)=N[C@]1(Cc1ccccc1N=[N+]=[N-])C(=O)NCC(O)CO` (stereo not given in full) it is 0.252.
The value for `CCCNC(=O)[C@@]1(c2ccc([N+](=O)[O-])cc2)CC(=O)N(C(C)C)[C@@H]1c1ccc(CO)cc1` was -0.0876; that for `CC(C)N1C(=O)C[C@@](C(=O)NCCN2CCOCC2)(c2ccc([N+](=O)[O-])cc2)[C@H]1c1ccc(CO)cc1` was -0.0836; that for `CCCC[C@H]1OB(O)C[C@H]2C1=C(COc1ccccc1)C[C@H]1C(=O)C=CC(=O)[C@H]12` was -0.0942.
The figure for `CC(C)[Si](C#CCCc1ccccc1)(O[C@H](c1ccccc1)c1cn(Cc2ccccc2)nn1)C(C)C` is -0.115.
